The supplement of paper PMC13380429

Tested on: Vero E6 infected with SARS-CoV-2
Test: inhibition of SARS-CoV-2 cytopathic effect; higher = more antiviral protection, active = above 15
Conditions: 48 h

Measured: inhibition of SARS-CoV-2 cytopathic effect

OC[C@H]1O[C@@H](n2cnc3c(NC4CCCC4)nc(Cl)nc32)[C@H](O)[C@@H]1O [2-chloro-N6-cyclopentyladenosine]
inactive: 1 nM -3.44% | 8.33 nM 0.41% | 100 nM 2.9% | 833.33 nM 2.35% | 10000 nM -0.77%

CN(C)CCCSc1ccccc1NC(=O)/C=C/c1ccccc1 [cinanserin]
inactive: 1 nM 1.46% | 8.33 nM 0.94% | 100 nM -0.47% | 833.33 nM -4.69% | 10000 nM -4.38%

Cc1c(I)c(=O)n(-c2ccccc2)n1C [iodoantipyrine]
inactive: 1 nM -0.48% | 8.33 nM -2.57% | 100 nM -0.75% | 833.33 nM -0.95% | 10000 nM 1.55%

CC(C)C(=O)Oc1ccc(CO)cc1[C@H](CCN(C(C)C)C(C)C)c1ccccc1 [fesoterodine]
inactive: 1 nM -1.73% | 8.33 nM -0.18% | 100 nM -0.25% | 833.33 nM -2.34% | 10000 nM 0.84%

C[C@]12COC(=O)C[C@@H]1CC[C@@H]1[C@@H]2CC[C@@]2(C)[C@H]1CC[C@]2(C)O [Oxandrolone]
inactive: 1 nM 1.55% | 8.33 nM 0.57% | 100 nM -0.27% | 833.33 nM -0.56% | 10000 nM 0.44%

O[C@@](Cc1nc(CC2(C(F)(F)F)CC2)c[nH]1)(c1ccc(-n2cccn2)cc1)C(F)(F)F
inactive: 1 nM 0.23% | 8.33 nM -0.02% | 100 nM 0.57% | 833.33 nM -0.43% | 10000 nM -2.55%

CCOC(=O)C1=C(C)NC(=S)NC1c1cccc(O)c1 (stereo not given) [monastrol]
inactive: 1 nM 0.53% | 8.33 nM -0.07% | 100 nM 1.51% | 833.33 nM 0.94% | 10000 nM -1.39%
